Screening results deposited in PubChem BioAssay by National Center for Advancing Translational Sciences (NCATS).
TDP1 block: blocks human tyrosyl-DNA phosphodiesterase 1. Q9NUW8. recombinant TDP1, AlphaScreen DNA substrate cleavage. Potency, µM (highest dose often 130 µM), for inactives: top-dose activity change, negative = inhibition, hits mostly inhibitors. hit rate 0.28% among 350,000. AID 485290; further: potency means the concentration at half of the fitted maximal effect; on the % scale 0 is the no-effect control and ±100 the full control effect; nearly all actives have a fitted effect of over 40% in size
Target sequence (Q9NUW8 whole entry, looked up): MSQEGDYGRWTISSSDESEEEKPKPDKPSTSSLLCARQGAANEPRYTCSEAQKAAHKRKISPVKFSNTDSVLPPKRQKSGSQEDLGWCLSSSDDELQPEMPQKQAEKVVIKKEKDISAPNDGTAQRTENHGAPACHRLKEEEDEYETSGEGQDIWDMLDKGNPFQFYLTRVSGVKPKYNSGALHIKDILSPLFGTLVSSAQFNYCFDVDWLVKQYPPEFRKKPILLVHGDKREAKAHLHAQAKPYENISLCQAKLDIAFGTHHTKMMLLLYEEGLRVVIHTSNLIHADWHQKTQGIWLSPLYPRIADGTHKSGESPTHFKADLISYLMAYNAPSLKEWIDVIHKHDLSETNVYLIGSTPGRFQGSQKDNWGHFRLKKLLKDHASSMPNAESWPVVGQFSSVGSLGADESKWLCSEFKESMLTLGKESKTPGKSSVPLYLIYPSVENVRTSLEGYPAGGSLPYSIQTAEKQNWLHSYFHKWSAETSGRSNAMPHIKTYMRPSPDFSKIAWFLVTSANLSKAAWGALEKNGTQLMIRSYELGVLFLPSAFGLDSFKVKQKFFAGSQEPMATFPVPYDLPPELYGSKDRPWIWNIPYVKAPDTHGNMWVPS
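Here, a 5' biotin and 3' phosphotyrosine-FITC DNA oligonucleotide reports Tdp1 activity: intact substrate bridges AlphaScreen beads, while cleavage leaves a 3' phosphate and drops signal. All incubations at room temperature.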
DT40 TDP1 CPT: growth inhibition of DT40 Tdp1-/-;hTDP1 cells with camptothecin (screen for TDP1 inhibitors) | Potency, µM (highest dose often 46.2 µM), without a hit: at the top dose activity change, negative = growth inhibition, hits mostly inhibitors | hit rate 12% among 420,000 | AID 686979 | chicken DT40 Tdp1-/-;hTDP1 cells + 20 nM CPT, ATP luminescence, 48 h; further: potency means the concentration at half of the fitted maximal effect; on the % scale 0 is the no-effect control and ±100 the full control effect; nearly all actives have a fitted effect of over 55% in size
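Chicken DT40 Tdp1-/- cells stably complemented with human TDP1 were seeded at 400 cells/well in medium containing 20 nM camptothecin, exposed to pin-transferred compounds, and grown at 37 °C for at least 48 hr. Viability was read as ATP luminescence.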
HepG2 tox-1: counter-screen for TGF-b inhibitors: cytotoxicity in HepG2 cells; HepG2 CAGA-GFP viability, ATP luminescence, 18 h; Potency, µM (doses to about 46.1 µM), inactives show at the top dose activity change, negative = cytotoxicity, usual class: cytotoxic; hit rate 0.76% among 410,000; further: potency means the concentration at half of the fitted maximal effect
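CellTiter-Glo luminescence gave cytotoxicity after 18 hours at 37 degrees C. The cells were HepG2 CAGA-GFP in 1% FBS DMEM, stimulated with 500 pg/mL TGF-beta after compound addition. %Activity was normalised to no-cell wells (complete cell-killing) and DMSO (no toxicity), and curves were fitted and classified.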
TGFb SMAD3 inh: blocks TGF-b signaling | HepG2 CAGA-GFP TGF-b/SMAD3 reporter, GFP fluorescence, 18 h; TGF-beta stimulated, 500 pg/mL final | Potency, µM (top dose mostly 46.1 µM), without a hit: at the top dose activity, negative = inhibition, actives largely listed as inhibitors | hit rate 1.2% among 410,000 | AID 588855; further: potency means the concentration at half of the fitted maximal effect; on the % scale 0 is the no-effect control and ±100 the full control effect; nearly all actives have a fitted effect of over 65% in size
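GFP signal (ex488/em500-530) from TGF-beta-stimulated HEPG2 CAGA-GFP cells, 500 pg/mL final, 18 h at 37 degrees C in DMEM plus 1% FBS, normalized to unstimulated and DMSO-stimulated controls.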
IL-1B inflam inh: inhibitors of inflammasome signaling (IL-1 beta secretion) | THP-1 LPS/ATP IL-1B secretion, AlphaLISA, 16 h; stronger effect = lower value | activity change, % at 57.5 µM | hit rate 4.7% among 360,000 | AID 743279; in the data active means activity change below about -50%; inconclusive means mostly about -30% to -49%; further: on the % scale 0 is the no-effect control and ±100 the full control effect
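THP-1 cells pretreated 1 hr with compounds (up to 57.5 uM final), then stimulated with LPS (250 ng/mL final) plus ATP (1.25 mM final); secreted IL-1B measured by AlphaLISA after 16 hr, decreased signal indicating inhibition.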
TDP1 cell noCPT: qHTS for Inhibitors of human tyrosyl-DNA phosphodiesterase 1 (TDP1): qHTS in cells in absence of CPT; DT40 Tdp1-/- hTDP1 cells, no CPT, ATP luminescence, 48 h; Potency, µM (doses to about 46.2 µM), for inactives: at the highest dose activity change, negative = growth inhibition, most hits filed as inhibitors; hit rate 15% among 420,000; further: potency means the concentration at half of the fitted maximal effect; on the % scale 0 is the no-effect control and ±100 the full control effect; nearly all actives have a fitted effect of over 55% in size
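Chicken DT40 Tdp1-/- cells stably complemented with human TDP1 were seeded at 400 cells/well with DMSO in place of 20 nM camptothecin. After compound pinning, cells grew at least 48 hr at 37 °C; viability read by CellTiter-Glo luminescence.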
TGFb confirm: confirmation of TGF-b signaling inhibitors in HepG2 reporter cells. AID 720534. hit rate 63% among 1,600. Potency, µM (doses to about 46.1 µM), inactives show at the highest dose activity, negative = inhibition, hits mostly inhibitors. shares compounds with TGFb SMAD3 inh. HepG2 CAGA-GFP TGF-b reporter, GFP fluorescence, 18 h; cells stimulated with TGF-beta, 500 pg/mL; further: potency means the concentration at half of the fitted maximal effect; on the % scale 0 is the no-effect control and ±100 the full control effect; nearly all actives have a fitted effect of over 65% in size
HepG2 tox-2: counter-screen for TGF-b inhibitors: cytotoxicity in HepG2 cells | shares compounds with TGFb SMAD3 inh | HepG2 CAGA-GFP viability, ATP luminescence, 18 h; cells stimulated with TGF-beta, 500 pg/mL | Potency, µM (top dose mostly 46.1 µM), for inactives: at the top dose activity, negative = cytotoxicity, actives largely listed as inhibitors | hit rate 27% among 1,600; further: potency means the concentration at half of the fitted maximal effect; on the % scale 0 is the no-effect control and ±100 the full control effect; nearly all actives have a fitted effect of over 70% in size
CCL64 TGFb inh: blocks TGF-b signaling in CCL64 reporter cells; shares compounds with TGFb SMAD3 inh; CCL64 CAGA-GFP reporter, TGF-b stimulated, GFP fluorescence, 18 h; Potency, µM (titrated, usually from 46.1 µM), for the others: top-dose activity, negative = inhibition, usual class: inhibitors; hit rate 41% among 1,600; AID 720536; further: potency means the concentration at half of the fitted maximal effect; nearly all actives have a fitted effect of over 65% in size
COP TGFb inh: TGF-b inhibition validated with COP promoter; HepG2 COP-GFP TGF-b reporter, GFP fluorescence, 18 h; cells stimulated by added recombinant TGF-beta; hit rate 3% among 1,600; shares compounds with TGFb SMAD3 inh; Potency, µM (top dose mostly 46.1 µM), for inactives: at the highest dose activity, negative = inhibition, hits mostly inhibitors; further: potency means the concentration at half of the fitted maximal effect; nearly all actives have a fitted effect of over 70% in size
* hit, by the source's call; [ ] = dose if it differs, or a comment. A selection: hits, their analogues and other compounds. The true share with any hit is near 19%. Unless noted, the call rests on the fitted dose curve; in most records, active means well fitted curve in the direction sought with a large enough effect; inconclusive means small, poorly fitted or top-dose-only effect, or another doubt; inactive means no such curve, though single readings can be large; an effect the other way counts as inactive or inconclusive.

C=Cc1ccc(CSc2nc(-c3ccccc3Cl)nc3c2Cc2c(CO)cnc(C)c2O3)cc1 was read as TDP1 block 8%, DT40 TDP1 CPT inconclusive, HepG2 tox-1 4%, TGFb SMAD3 inh 14% and TDP1 cell noCPT inconclusive.
Screening Cn1c(SCC(=O)O)nc2sc3c(c2c1=O)CCC3 returned DT40 TDP1 CPT -14%, HepG2 tox-1 -5%, TGFb SMAD3 inh -4%, IL-1B inflam inh 18 and TDP1 cell noCPT -16%.
Screening O=C(O)c1ccc(/C=C2\COc3ccccc3C2=O)cc1 returned TDP1 block -2%, DT40 TDP1 CPT inconclusive, HepG2 tox-1 -20%, TGFb SMAD3 inh 14µM*, IL-1B inflam inh -105*, TDP1 cell noCPT 18µM*, TGFb confirm 16µM*, HepG2 tox-2 16µM*, CCL64 TGFb inh -89% and COP TGFb inh 26%.
Cc1ccc(S(=O)(=O)N[C@H](C(=O)N2CCC(C(=O)N[C@@H](CC(=O)O)C(=O)O)CC2)C(C)C)cc1 was read as DT40 TDP1 CPT -7%, HepG2 tox-1 8%, TGFb SMAD3 inh 3%, IL-1B inflam inh 3 and TDP1 cell noCPT -5%.
Screening C=CCNc1nc(NCC)nc(N2CCOCC2)n1 returned TDP1 block 1%, DT40 TDP1 CPT -26%, HepG2 tox-1 -8%, TGFb SMAD3 inh -59%, IL-1B inflam inh 5 and TDP1 cell noCPT -25%.
CCOC(=O)c1c(C)[nH]c(C(=O)N/N=C/c2ccc(Br)cc2)c1C was read as TDP1 block 2%, DT40 TDP1 CPT 1.2µM*, HepG2 tox-1 0%, TGFb SMAD3 inh 1.4µM*, IL-1B inflam inh 14, TDP1 cell noCPT 0.023µM*, TGFb confirm 0.92µM*, HepG2 tox-2 -9%, CCL64 TGFb inh inconclusive and COP TGFb inh -18%.
Screening COc1ccc(/C=C2\COc3ccccc3C2=O)cc1OC returned TDP1 block 2%, DT40 TDP1 CPT 15µM*, HepG2 tox-1 1%, TGFb SMAD3 inh 16µM*, IL-1B inflam inh -98*, TDP1 cell noCPT 21µM*, TGFb confirm inconclusive, HepG2 tox-2 inconclusive, CCL64 TGFb inh 18µM* and COP TGFb inh 6%.
Screening O=C(CSc1nc(-c2ccccc2)no1)N1CCN(c2ccccc2F)CC1 returned TDP1 block 3%, DT40 TDP1 CPT -28%, HepG2 tox-1 -20%, TGFb SMAD3 inh inconclusive and TDP1 cell noCPT -13%.
Screening O=C(Cc1ccccc1)Nc1ccc(-c2nnc(-c3ccco3)o2)cc1 returned TDP1 block -5%, DT40 TDP1 CPT -20%, HepG2 tox-1 0%, TGFb SMAD3 inh -10%, IL-1B inflam inh 4 and TDP1 cell noCPT -7%.
Screening O=C1CCc2cc(NS(=O)(=O)c3ccc(Br)cc3)cc3c2N1CC3 returned TDP1 block -8%[0.505 µM], DT40 TDP1 CPT 2%, HepG2 tox-1 1%, TGFb SMAD3 inh 4%, IL-1B inflam inh 2 and TDP1 cell noCPT -7%.
For CCN(CC)C(=O)c1nc[nH]c1C(=O)N1CCN(c2ccccc2)CC1 the results were TDP1 block 0%, DT40 TDP1 CPT inconclusive, HepG2 tox-1 4%, TGFb SMAD3 inh inconclusive, IL-1B inflam inh 43, TDP1 cell noCPT inconclusive, TGFb confirm -5%, HepG2 tox-2 3%, CCL64 TGFb inh 8% and COP TGFb inh 18%.
For O=C(OC(C(=O)Nc1cc(Cl)cc(Cl)c1)c1ccccc1)C1=COCCO1 (centres undefined) the results were TDP1 block 4%, DT40 TDP1 CPT inconclusive, HepG2 tox-1 -14%, TGFb SMAD3 inh 16µM*, IL-1B inflam inh -51*, TDP1 cell noCPT 18µM*, TGFb confirm inconclusive, HepG2 tox-2 inconclusive, CCL64 TGFb inh 18µM* and COP TGFb inh 43%.
For O=C(Nc1ccc(Cl)cc1)N(Cc1nc2ccccc2c(=O)[nH]1)Cc1cccs1 the results were TDP1 block 4%, DT40 TDP1 CPT inconclusive, HepG2 tox-1 8%, TGFb SMAD3 inh 10µM*, IL-1B inflam inh inconclusive, TDP1 cell noCPT 21µM*, TGFb confirm 21µM*, HepG2 tox-2 inconclusive, CCL64 TGFb inh inconclusive and COP TGFb inh 38%.
CC1CN(c2nc3ccccc3nc2SCC(=O)Nc2cccc(C(F)(F)F)c2)CC(C)O1 (centres undefined) was read as DT40 TDP1 CPT 15µM*, HepG2 tox-1 -32%, TGFb SMAD3 inh 16µM*, IL-1B inflam inh 4, TDP1 cell noCPT 26µM*, TGFb confirm 23µM*, HepG2 tox-2 inconclusive, CCL64 TGFb inh inconclusive and COP TGFb inh 29%.
`O=C(Nc1ccc(S(=O)(=O)NC2=NCCCCC2)cc1)c1ccc([N+](=O)[O-])s1` gave DT40 TDP1 CPT 5.2µM*, HepG2 tox-1 -105%, TGFb SMAD3 inh 7.1µM*, IL-1B inflam inh -57*, TDP1 cell noCPT 10µM*, TGFb confirm 12µM*, HepG2 tox-2 inconclusive, CCL64 TGFb inh 21µM* and COP TGFb inh 27%.
